In PubChem BioAssay (NCI):
This is part of a sample that, as a whole, favours compounds with a hit. Of some 83,000 tested, about 20% had one in any assay.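 Single-concentration screen, 48 h exposure, 96-well plates. Endpoint: percent growth. Below 10 = active.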 Values without a mark were called inactive. Activity calls are given as the source filed them.

System: HCT-116 colon
Assay: NCI-60 one-dose screen, 48 h (100 = growth as untreated, 0 = no growth, -100 = all killed)
Conditions: 10 µM
Method: Growth inhibition of the HCT-116 human tumor cell line is measured as a screen for anti-cancer activity. Cells are grown in 96 well plates and exposed to the test compound for 48 hours. Compounds are tested at a single concentration, which is 10^-5 M for most compounds. The reported endpoint is percent growth (GI% or GIPRCNT), where numbers from 0 - 100% represent growth inhibition, and numbers from -100% - 0 represent cell death. For example, a value of 40 represents 60% growth inhibition. A value of 0 means no net growth occurred over the course of the experiment. A value of -40 indicates 40% of cells at the beginning of the experiment died by the end of the experiment. A value of -100 means all cells are dead at the end of the experiment.
NCI-60 Human Tumor Cell Lines Screen was performed using the standard one-dose NCI protocol, which is described in more detail at https://dtp.cancer.gov/discovery_development/nci-60/default.htm.
Compounds with GIPRCNT values below 10 were considered active. Activity score was based on GIPRCNT using the following formula: […]
Score is 0 for GIPRCNT values of 100 or above, 50 for GIPRCNT values of 0, and 100 for GIPRCNT values of -100.

Which growth does the source give for `O=C(CCCSc1nc(-c2ccc(Cl)cc2)cc(-c2ccc(Cl)cc2)n1)NO` here?
Its growth is 11.5%.

`CCOC(=O)c1sc2ncnc(Nc3ccc4c(cnn4C(=O)Nc4ccc(C)c(Cl)c4)c3)c2c1C` was tested. Which growth did it give?
Its growth is 88.9%.

With `Nc1ccc(/C=N/Nc2ccnc3c(O)cccc23)c2cccnc12` as the molecule, how does the growth read?
Its growth is -0.0751% (active).

Which growth does the source give for `CCCCN1C(=O)CC(SC2CC(=O)N(CCCC)C2=O)C1=O` (stereo not given) here?
Its growth is 105%.

For `CCOC(=O)c1cocc1C(=O)O`, which growth is on record?
The growth was 103%.

For `COc1cc2cc(Oc3ccc(NC(=O)c4cc(C(F)(F)F)cc(C(F)(F)F)c4)cc3)c(C)nc2cc1OC`, which growth is on record?
Its growth is 19.2%.

Which growth does the source give for `O=C(Nc1cccc2c1CCCC2)c1cc2ccccc2cc1O` here?
Its growth is 6.56% (active).

`C#CC(C)(O)[C@@H]1C[C@H](CC(=O)O)C1(C)C` (stereo not given in full) was tested. Which growth did it give?
Its growth is 106%.

`S=C(SSC(=S)N(c1ccccc1)c1ccccc1)N(c1ccccc1)c1ccccc1` was tested. Which growth did it give?
The growth was 100%.

For `CCOC(=O)c1cc(C(=O)c2cc(OC)c(OC)c(OC)c2)n2ncc3ccccc3c12`, which growth is on record?
The growth was 50.8%.

`CC(C)C1=C(O)C2=C(C(=O)C1=O)[C@@]1(C)CCCC(C)(C)[C@@H]1CC2` was tested. Which growth did it give?
The growth was 58%.

Which growth does the source give for `Nc1cc(-c2ccc(Cl)cc2)nn1-c1nc2ccccc2nc1Cc1ccccc1` here?
Its growth is 72.8%.

Which growth does the source give for `N#Cc1c(N)nc(-c2cc(F)cc(C(F)(F)F)c2)nc1-c1ccccc1F` here?
The growth was 26.2%.

How did the growth turn out when `CC1=NN(C(=O)c2nn(-c3ccc(Cl)cc3)cc2O)C(=O)C1` was run?
The growth was 28.5%.

For `CCn1cc(C(=O)O)c(=O)c2cc(F)c(N3CCNCC3)cc21`, which growth is on record?
Its growth is 115%.

For `CN1CCc2c(sc3nc4n(-c5ccc(Cl)cc5)c(=O)[nH]n4c(=O)c23)C1`, which growth is on record?
The growth was 89.1%.

`S=C1N(c2ccccc2)CN(C2CCCCC2)CN1c1ccccc1` was tested. Which growth did it give?
The growth was 102%.

How did the growth turn out when `O=C1/C(=C/c2ccc3c(c2)OCO3)SC(=S)N1C1c2ccccc2Oc2ccccc21` was run?
Its growth is 92.9%.

For `O=[N+]([O-])c1ccc2ncccc2c1Cl`, which growth is on record?
Its growth is 5.31% (active).

`CCn1c(SCc2ccc(C)cc2)nnc1-c1nn(-c2ccc(Cl)cc2Cl)c(-c2ccc(Cl)cc2)c1C` was tested. Which growth did it give?
Its growth is 1.74% (active).

How did the growth turn out when `COc1cc2cc(Oc3ccc(NC(=O)c4ccc(Cl)c(C(F)(F)F)c4)cc3)c(C)nc2cc1OC` was run?
The growth was 8.43% (active).

With `O=C1/C=C/[C@@H](O)[C@@H]2C[C@@H](O)C[C@H]2/C=C/CCC[C@H](CCc2ccc(C(F)(F)F)cc2)O1` as the molecule, how does the growth read?
Its growth is -45.8% (active).

With `Cc1ccc(C(C)C)c(O)c1NC(=O)OC(C)C` as the molecule, how does the growth read?
The growth was 91.9%.

How did the growth turn out when `Cc1n[nH]c(C)c1N=Nc1cccc2c1C(=O)c1ccccc1C2=O` was run?
Its growth is 77.8%.

`COc1ccc(-c2nn(-c3cccc(Cl)c3)cc2-c2c(C#N)c(=O)n3[nH]c(-c4ccc(C)cc4)nc3c2C#N)cc1` was tested. Which growth did it give?
The growth was 9.86% (active).

How did the growth turn out when `O=C(CCl)Oc1ccc(OC(=O)CCl)cc1` was run?
The growth was 94.5%.

`O=C(N/N=C/c1c(Cl)cccc1Cl)c1ccccc1Nc1cccc(C(F)(F)F)c1` was tested. Which growth did it give?
The growth was 93.1%.

With `COc1ccc(-c2nn(-c3cccc(Cl)c3)cc2-c2c(C#N)c(=O)n3[nH]c(-c4ccccc4)nc3c2C#N)cc1` as the molecule, how does the growth read?
The growth was 87.3%.

How did the growth turn out when `Cc1ccc2nc(Cl)c(-c3nc4ccccc4o3)cc2c1` was run?
The growth was 97.3%.

Which growth does the source give for `O=C(NCCNC(=O)c1ccc(F)cc1)Nc1ccc(-n2cc(-c3ccncc3)c(-c3ccc(Cl)c(O)c3)n2)cc1` here?
The growth was -24.2% (active).

How did the growth turn out when `Fc1ccc2[nH]cc(-c3nc(-c4ccsc4)cs3)c2c1` was run?
Its growth is 91.5%.

Which growth does the source give for `COc1cc2cc(Oc3ccc(NC(=O)Nc4ccc(Cl)c(C(F)(F)F)c4)cc3)c(C)nc2cc1OC` here?
The growth was -87.3% (active).

With `COc1cc2c3c(n(C4CCN(C)CC4)c(=O)c2cc1OC)-c1cc2c(cc1C3=O)OCO2` as the molecule, how does the growth read?
Its growth is 40.8%.

`COc1cc2cc(Oc3ccc(NC(=O)Nc4ccc(C(F)(F)F)cc4)cc3)c(C)nc2cc1OC` was tested. Which growth did it give?
Its growth is 47.2%.

How did the growth turn out when `CNS(=O)(=O)Oc1ccc(-c2sc3cc(OS(=O)(=O)NC)ccc3c2C(=O)c2ccc(OCCN3CCCCC3)cc2)cc1` was run?
The growth was 33.4%.

With `CC(C)[N+]1(C)C2CC[C@@H]1CC(OC(=O)C(CO)c1ccccc1)C2` (stereo not given in full) as the molecule, how does the growth read?
The growth was 107%.

Which growth does the source give for `Cc1c(O)c(=O)ccn1C1CCC(CC2CCC(n3ccc(=O)c(O)c3C)CC2)CC1` (stereo not given) here?
The growth was 28.4%.

Which growth does the source give for `CCNc1nc(C(F)(F)F)nc2c1sc(=S)n2-c1ccccc1` here?
Its growth is 94.3%.

How did the growth turn out when `O=C1c2c(c(=O)[nH]c3ccccc23)CCN1Cc1ccccc1` was run?
The growth was 94.8%.

With `C[C@]12CCC3c4ccc(O)cc4C[C@@H](CCCCCCCCCS(=O)CCCC(F)(F)C(F)(F)F)C3C1CC[C@@H]2O` (stereo not given in full) as the molecule, how does the growth read?
The growth was 71.4%.
